Reference: PubChem BioAssay AID1159580 (chemical genetic matrix, 2015)
The whole screen tested about 5,500 compounds, of which about 2,000 (36%) were called active. About 18% were inconclusive and are not listed. This is one part of the list. A number with no mark means an inactive call. Rule as the data show it: active = normalized growth mostly below about 0.91 (no sharp cut-off); inconclusive = no clear call, values can overlap the other calls; inactive = mostly above about 0.92.

Test: chemical genetic growth profiling, strain panel (AID 1159580);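 also: tested at 20 µM; growth read once vehicle control cultures reached saturation at 30 °C; 1 = growth at the plate median or of vehicle wells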
Conditions: S. cerevisiae deletion strains, growth OD
[1] = locus YHR030C, strain SLT2, stronger effect = lower value
[2] = locus YHR079C, strain IRE1, stronger effect = lower value
[3] = locus YJL095W, strain BCK1, stronger effect = lower value
[4] = locus YJR066W, strain TOR1, stronger effect = lower value
[5] = locus YLR113W, strain HOG1, stronger effect = lower value
[6] = locus YNL183C, strain NPR1, stronger effect = lower value
[7] = locus YOR231W, strain MKK1, stronger effect = lower value
[8] = locus YPL256C, strain CLN2, stronger effect = lower value

O=C(NCC1COc2ccccc2O1)c1ccc(Cl)cc1 (stereo unspecified)
normalized growth (locus YAR019C, strain CDC15, stronger effect = lower value): 0.956 | normalized growth (locus YBL105C, strain PKC1, stronger effect = lower value): 0.952 | normalized growth (locus YBR135W, strain CKS1, stronger effect = lower value): 0.935 | normalized growth (locus YBR136W, strain MEC1, stronger effect = lower value): 0.957 | normalized growth (locus YBR160W, strain CDC28, stronger effect = lower value): 0.959 | normalized growth (locus YDL017W, strain CDC7, stronger effect = lower value): 0.944 | normalized growth (locus YDL028C, strain MPS1, stronger effect = lower value): 0.951 | normalized growth (locus YDL101C, strain DUN1, stronger effect = lower value): 0.98 | normalized growth (locus YDL108W, strain KIN28, stronger effect = lower value): 0.951 | normalized growth (locus YDL132W, strain cdc53, stronger effect = lower value): 0.936 | normalized growth (locus YDL214C, strain PRR2, stronger effect = lower value): 0.837 | normalized growth (locus YDR052C, strain DBF4, stronger effect = lower value): 0.973 | normalized growth (locus YDR054C, strain cdc34, stronger effect = lower value): 0.933 | normalized growth (locus YDR226W, strain ADK1, stronger effect = lower value): 0.949 | normalized growth (locus YDR477W, strain SNF1, stronger effect = lower value): 0.734 | normalized growth (locus YER123W, strain YCK3, stronger effect = lower value): 0.75 | normalized growth (locus YER133W, strain GLC7, stronger effect = lower value): 0.463 (active) | normalized growth (locus YFL009W, strain cdc4, stronger effect = lower value): 0.942 | normalized growth (locus YFL029C, strain CAK1, stronger effect = lower value): 0.933 | normalized growth (locus YFR003C, strain YPI1, stronger effect = lower value): 0.956 | normalized growth (locus YFR019W, strain FAB1, stronger effect = lower value): 0.745 (active) | normalized growth (locus YFR028C, strain CDC14, stronger effect = lower value): 0.942 | normalized growth (locus YGR040W, strain KSS1, stronger effect = lower value): 0.692 | normalized growth (locus YGR052W, strain FMP48, stronger effect = lower value): 0.899 | normalized growth (locus YGR092W, strain DBF2, stronger effect = lower value): 0.753 | normalized growth [1]: 0.638 (active) | normalized growth [2]: 0.759 | normalized growth (locus YHR082C, strain KSP1, stronger effect = lower value): 0.88 | normalized growth (locus YHR205W, strain SCH9, stronger effect = lower value): 0.901 | normalized growth (locus YIL147C, strain SLN1, stronger effect = lower value): 0.929 | normalized growth [3]: 0.586 | normalized growth (locus YJL128C, strain PBS2, stronger effect = lower value): 0.948 | normalized growth (locus YJL157C, strain FAR1, stronger effect = lower value): 0.84 | normalized growth (locus YJR016C, strain ILV3, stronger effect = lower value): 0.936 | normalized growth (locus YJR066W, strain TOR1 (second series), stronger effect = lower value): 0.561 (active) | normalized growth [4]: 0.714 | normalized growth (locus YKL048C, strain ELM1, stronger effect = lower value): 0.895 | normalized growth (locus YKL067W, strain YNK1, stronger effect = lower value): 0.842 | normalized growth (locus YKL101W, strain HSL1, stronger effect = lower value): 0.92 | normalized growth (locus YKL193C, strain SDS22, stronger effect = lower value): 0.933 | normalized growth (locus YKL203C, strain TOR2, stronger effect = lower value): 0.708 (active) | normalized growth [5]: 0.935 | normalized growth (locus YLR133W, strain CKI1, stronger effect = lower value): 0.88 | normalized growth (locus YLR403W, strain SFP1, stronger effect = lower value): 0.699 | normalized growth (locus YML070W, strain DAK1, stronger effect = lower value): 0.827 | normalized growth (locus YMR001C, strain CDC5, stronger effect = lower value): 0.896 | normalized growth (locus YMR205C, strain PFK2 (second series), stronger effect = lower value): 0.82 | normalized growth (locus YMR277W, strain FCP1, stronger effect = lower value): 0.923 | normalized growth (locus YNL006W, strain LST8, stronger effect = lower value): 0.929 | normalized growth (locus YNL020C, strain ARK1, stronger effect = lower value): 0.86 | normalized growth (locus YNL161W, strain CBK1, stronger effect = lower value): 0.958 | normalized growth [6]: 0.796 | normalized growth (locus YNL207W, strain RIO2, stronger effect = lower value): 0.91 | normalized growth (locus YNL222W, strain SSU72, stronger effect = lower value): 0.948 | normalized growth (locus YNL307C, strain MCK1 (second series), stronger effect = lower value): 0.872 | normalized growth (locus YOL078W, strain AVO1, stronger effect = lower value): 0.93 | normalized growth (locus YOL136C, strain PFK27, stronger effect = lower value): 0.802 | normalized growth (locus YOR061W, strain CKA2, stronger effect = lower value): 0.886 | normalized growth (locus YOR119C, strain RIO1, stronger effect = lower value): 0.723 | normalized growth [7]: 0.771 | normalized growth (locus YOR329C, strain SCD5, stronger effect = lower value): 0.938 | normalized growth (locus YPL031C, strain PHO85, stronger effect = lower value): 0.662 (active) | normalized growth (locus YPL153C, strain RAD53, stronger effect = lower value): 0.649 (active) | normalized growth (locus YPL204W, strain HRR25, stronger effect = lower value): 0.682 | normalized growth (locus YPL209C, strain IPL1, stronger effect = lower value): 0.952 | normalized growth [8]: 0.867 | normalized growth (locus YPR025C, strain CCL1, stronger effect = lower value): 0.951 | normalized growth (locus YPR106W, strain ISR1, stronger effect = lower value): 0.968 | normalized growth (locus YPR111W, strain DBF20, stronger effect = lower value): 0.962 | normalized growth (strain NNK1, stronger effect = lower value): 0.958 | normalized growth (strain TSCII, stronger effect = lower value): 0.92

O=C(CNC(=O)c1ccc(Cl)cc1)NO
normalized growth (locus YAL021C, strain ccr4, stronger effect = lower value): 1.01 | normalized growth (locus YAL026C, strain drs2, stronger effect = lower value): 1.01 | normalized growth (locus YAL030W, strain snc1, stronger effect = lower value): 1.01 | normalized growth (locus YBL061C, strain skt5, stronger effect = lower value): 1.01 | normalized growth (locus YBR009C, strain hhf1, stronger effect = lower value): 1.01 | normalized growth (locus YBR023C, strain chs3, stronger effect = lower value): 1.02 | normalized growth (locus YBR171W, strain sec66, stronger effect = lower value): 1.02 | normalized growth (locus YBR231C, strain swc5, stronger effect = lower value): 1.01 | normalized growth (locus YBR279W, strain paf1, stronger effect = lower value): 1.01 | normalized growth (locus YCL011C, strain gbp2, stronger effect = lower value): 1.01 | normalized growth (locus YCL016C, strain dcc1, stronger effect = lower value): 1.02 | normalized growth (locus YCL061C, strain MRC1, stronger effect = lower value): 1 | normalized growth (locus YCL069W, strain vba3, stronger effect = lower value): 1.01 | normalized growth (locus YCR088W, strain abp1, stronger effect = lower value): 1.01 | normalized growth (locus YDL005C, strain med2, stronger effect = lower value): 1.02 | normalized growth (locus YDL040C, strain nat1, stronger effect = lower value): 1.01 | normalized growth (locus YDR001C, strain nth1, stronger effect = lower value): 1 | normalized growth (locus YDR069C, strain doa4, stronger effect = lower value): 1.01 | normalized growth (locus YDR137W, strain rgp1, stronger effect = lower value): 1.03 | normalized growth (locus YDR159W, strain sac3, stronger effect = lower value): 1.01 | normalized growth (locus YDR195W, strain ref2): 0.972 | normalized growth (locus YDR297W, strain sur2, stronger effect = lower value): 1.04 | normalized growth (locus YDR334W, strain swr1, stronger effect = lower value): 1.02 | normalized growth (locus YDR335W, strain msn5, stronger effect = lower value): 1.02 | normalized growth (locus YDR392W, strain spt3, stronger effect = lower value): 1 | normalized growth (locus YEL003W, strain gim4, stronger effect = lower value): 1.01 | normalized growth (locus YEL037C, strain rad23, stronger effect = lower value): 1.04 | normalized growth (locus YEL061C, strain CIN8 (second series), stronger effect = lower value): 1.01 | normalized growth (locus YER015W, strain faa2, stronger effect = lower value): 1.01 | normalized growth (locus YER016W, strain bim1, stronger effect = lower value): 1.02 | normalized growth (locus YER111C, strain swi4, stronger effect = lower value): 1.01 | normalized growth (locus YER155C, strain BEM2 (second series), stronger effect = lower value): 1.03 | normalized growth (locus YFR010W, strain ubp6, stronger effect = lower value): 1.02 | normalized growth (locus YGL167C, strain pmr1, stronger effect = lower value): 1.01 | normalized growth (locus YGL173C, strain kem1, stronger effect = lower value): 1.02 | normalized growth (locus YGL227W, strain vid30, stronger effect = lower value): 1.01 | normalized growth (locus YGL240W, strain doc1, stronger effect = lower value): 1.01 | normalized growth (locus YGL253W, strain hxk2, stronger effect = lower value): 1.01 | normalized growth (locus YHR013C, strain ard1, stronger effect = lower value): 1.04 | normalized growth (locus YHR027C, strain rpn1, stronger effect = lower value): 1.01 | normalized growth [1]: 1.02 | normalized growth [2]: 1.03 | normalized growth (locus YHR142W, strain chs7, stronger effect = lower value): 0.997 | normalized growth (locus YJL092W, strain hpr5, stronger effect = lower value): 1.01 | normalized growth (locus YJL095W, strain BCK1 (second series), stronger effect = lower value): 1 | normalized growth [3]: 1.06 | normalized growth (locus YJL115W, strain asf1, stronger effect = lower value): 1.02 | normalized growth (locus YJL129C, strain trk1, stronger effect = lower value): 1.03 | normalized growth (locus YJL154C, strain vps35, stronger effect = lower value): 1.02 | normalized growth (locus YJL164C, strain tpk1, stronger effect = lower value): 1.01 | normalized growth (locus YJL166W, strain qcr8, stronger effect = lower value): 1.01 | normalized growth (locus YJL187C, strain SWE1, stronger effect = lower value): 1.01 | normalized growth [4]: 0.941 | normalized growth (locus YKL160W, strain elf1, stronger effect = lower value): 1.01 | normalized growth (locus YKR026C, strain gcn3, stronger effect = lower value): 0.992 | normalized growth (locus YKR091W, strain srl3, stronger effect = lower value): 1.01 | normalized growth (locus YLL001W, strain dnm1, stronger effect = lower value): 1.03 | normalized growth (locus YLL026W, stronger effect = lower value): 1.01 | normalized growth (locus YLL041C, strain sdh2, stronger effect = lower value): 1.02 | normalized growth (locus YLR027C, strain aat2, stronger effect = lower value): 1.01 | normalized growth [5]: 1.04 | normalized growth (locus YLR221C, strain rsa3, stronger effect = lower value): 1.01 | normalized growth (locus YLR258W, strain gsy2, stronger effect = lower value): 1.02 | normalized growth (locus YLR262C, strain YPT6 (second series), stronger effect = lower value): 1.03 | normalized growth (locus YLR320W, strain mms22, stronger effect = lower value): 1.01 | normalized growth (locus YLR342W, strain FKS1, stronger effect = lower value): 1.01 | normalized growth (locus YLR357W, strain rsc2, stronger effect = lower value): 1.02 | normalized growth (locus YLR370C, strain arc18, stronger effect = lower value): 1.01 | normalized growth (locus YLR384C, strain iki3, stronger effect = lower value): 1.02 | normalized growth (locus YML120C, strain ndi1, stronger effect = lower value): 1.01 | normalized growth (locus YMR058W, strain fet3, stronger effect = lower value): 1.01 | normalized growth (locus YMR125W, strain sto1, stronger effect = lower value): 1.01 | normalized growth (locus YMR129W, stronger effect = lower value): 1.01 | normalized growth (locus YMR205C, strain PFK2, stronger effect = lower value): 1.01 | normalized growth (locus YMR231W, strain pep5, stronger effect = lower value): 1.02 | normalized growth (locus YNL071W, strain lat1, stronger effect = lower value): 1.02 | normalized growth [6]: 0.951 | normalized growth (locus YNL209W, strain ssb2, stronger effect = lower value): 1.02 | normalized growth (locus YNL248C, strain rpa49, stronger effect = lower value): 1.01 | normalized growth (locus YNL322C, strain KRE1 (second series), stronger effect = lower value): 1.01 | normalized growth (locus YNR049C, strain mso1, stronger effect = lower value): 1.01 | normalized growth (locus YOR001W, strain rrp6, stronger effect = lower value): 1.02 | normalized growth (locus YOR070C, strain gyp1, stronger effect = lower value): 1.02 | normalized growth (locus YOR080W, strain dia2, stronger effect = lower value): 1.01 | normalized growth (locus YOR083W, strain WHI5, stronger effect = lower value): 1.01 | normalized growth (locus YOR106W, strain vam3, stronger effect = lower value): 1.02 | normalized growth [7]: 1.01 | normalized growth (locus YOR265W, strain rbl2, stronger effect = lower value): 1.01 | normalized growth (locus YOR270C, strain vph1, stronger effect = lower value): 1.05 | normalized growth (locus YOR290C, strain snf2, stronger effect = lower value): 1.03 | normalized growth (locus YPL051W, strain arl3, stronger effect = lower value): 1.01 | normalized growth (locus YPL078C, strain atp4, stronger effect = lower value): 1.01 | normalized growth (locus YPL106C, strain sse1, stronger effect = lower value): 1.04 | normalized growth (locus YPL240C, strain hsp82, stronger effect = lower value): 1.02 | normalized growth [8]: 0.997
